The sample as a whole holds a higher share of hits than the screen did.
RBX1-CUL1 inh: inhibitors of human ROC1-CUL1 ubiquitin ligase activity; E3 ubiquitin-protein ligase RBX1 (Homo sapiens) + Cullin-1 (Homo sapiens), P62877+Q13616; in vitro K48 di-Ub FRET, acceptor:donor ratio, 45 min; inhibition, % at 10 µM; hit rate 0.6% among 140,000; AID 1347404, 2020; in the data active = inhibition above about 25%
Target sequence (P62877 whole entry, looked up): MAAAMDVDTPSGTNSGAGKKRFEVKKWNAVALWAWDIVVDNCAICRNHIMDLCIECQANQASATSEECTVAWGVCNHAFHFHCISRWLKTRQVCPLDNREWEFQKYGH
Target sequence (Q13616 whole entry, looked up): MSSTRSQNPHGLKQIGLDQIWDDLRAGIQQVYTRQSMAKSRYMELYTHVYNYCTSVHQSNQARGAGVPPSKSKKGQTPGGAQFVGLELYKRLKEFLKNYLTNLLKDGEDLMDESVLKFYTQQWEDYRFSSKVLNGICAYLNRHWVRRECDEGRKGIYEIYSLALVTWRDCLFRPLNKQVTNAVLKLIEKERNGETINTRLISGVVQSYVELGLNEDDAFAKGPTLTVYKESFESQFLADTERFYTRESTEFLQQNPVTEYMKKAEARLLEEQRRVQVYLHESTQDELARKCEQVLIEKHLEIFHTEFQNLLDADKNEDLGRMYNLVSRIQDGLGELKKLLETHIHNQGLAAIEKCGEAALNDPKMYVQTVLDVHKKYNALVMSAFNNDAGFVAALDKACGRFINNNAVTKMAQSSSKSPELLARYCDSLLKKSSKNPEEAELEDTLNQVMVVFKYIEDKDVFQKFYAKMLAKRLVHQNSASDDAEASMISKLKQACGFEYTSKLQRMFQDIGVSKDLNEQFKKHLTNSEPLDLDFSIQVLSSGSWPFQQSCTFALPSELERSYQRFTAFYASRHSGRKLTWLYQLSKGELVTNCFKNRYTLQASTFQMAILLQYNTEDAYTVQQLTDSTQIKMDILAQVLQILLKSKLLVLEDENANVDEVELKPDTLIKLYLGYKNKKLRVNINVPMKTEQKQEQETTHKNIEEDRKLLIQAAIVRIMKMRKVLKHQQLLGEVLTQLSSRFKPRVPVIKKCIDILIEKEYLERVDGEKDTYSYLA
Numbers stand for hits; – = inactive.

SMILES	RBX1-CUL1 inh
CCCCN1C(=O)C(=Cc2ccco2)C(=O)N(CCCC)C1=S	98.9
Cc1ccc(/C=C/C(=O)C2C=CC=CC(=O)C2=O)c(C)c1 (centres undefined)	–
Cc1nc(CCNC(=O)c2cc(-c3ccc(C)s3)[nH]n2)cc(=O)[nH]1	–
COc1ccc2nc(Cl)c(-c3nnc4c(Cl)nc5ccccc5n34)cc2c1	–
Cc1cccc(C(=O)N2CCC(N3CCCC(C(=O)NC4CC4)C3)CC2)c1 (centres undefined)	–
O=C1NN(c2ccc(Cl)c(Cl)c2)C(=O)/C1=C/c1cc2c(cc1[N+](=O)[O-])OCO2	64
CCCCN1C(=O)/C(=C/c2ccc3c(c2)OCO3)C(=O)N(Cc2ccco2)C1=S	101.4
CC1(C)CC(=O)C(C2(O)C(=O)c3ccccc3C2=O)C(=O)C1	–
COc1ccccc1/C=C1\CC/C(=C\c2ccccc2OC)C1=O	–
COc1ccccc1-n1c(O)c(C=C2C=Nc3ccccc32)c(=O)[nH]c1=S	–
CN1C(=O)C(c2cccc(Cl)c2)C(=O)c2ccccc21 (centres undefined)	–
O=C(CSc1nc(-c2ccc(F)cc2)nc2c1Cc1ccccc1O2)Nc1cccc(C(=O)O)c1	25.2
Cc1ccccc1NC(=O)CSc1nc2ccccc2n1C	–
CCc1ccc(/C=C2\C(=O)NC(=S)N(C)C2=O)cc1	–
O=C1NN(c2ccc(Br)cc2)C(=O)/C1=C\c1ccc(F)cc1	86
C[n+]1c2ccccc2n2nc3c(cc21)c1cccnc1c1ncccc31	–
Cc1ccc(N=C2C(=O)N(C)c3cccc4c3C2c2ccccc2C4=O)cc1 (centres undefined)	–
COc1ccc(F)c(CC2(CCC(=O)N3CCOc4ccc(Cl)cc4C3)CCC(=O)N2)c1 (centres undefined)	–
CCCCN1C(=O)C(C(=O)Nc2cccc(OC)c2)C(=O)c2ccccc21 (centres undefined)	–
CCCCCC(=O)N1c2ccccc2C(C)(c2ccccc2)CC1(C)C (centres undefined)	–
CC(=O)c1cccc(OCc2cc(C(=O)N3CCCCCCC3)n[nH]2)c1	–
Nc1cc(=O)[nH]c(SCc2nnnn2-c2ccccc2)n1	–
C=CCC(=O)N1CCc2[nH]nc(-c3ccc4c(c3)OCO4)c2C1	–
O=C(O)c1ccccc1SCCSc1nc2ccccc2o1	33.8
CN1C(=O)C(Cc2cc(Cl)ccc2O)=NC1=S	27.0
SMILES	RBX1-CUL1 inh
O=C1/C(=C\c2ccccc2)SC(=S)N1c1cccc(Cl)c1	–
COc1ccc(C(C[N+](=O)[O-])c2c(-c3ccccc3)[nH]c3ccccc23)c(OC)c1 (centres undefined)	–
CSc1nc(-c2ccc(Cl)cc2)c(C#N)c(=O)[nH]1	–
COc1ccc(CNCC(C)C)cc1OCC(O)CN(C)C(C)C (centres undefined)	–
CC(Nc1ccc(Br)cc1)c1nnc(SCC(=O)Nc2cccc3ccccc23)n1-c1ccccc1 (centres undefined)	–
CCN(CC)C(=O)c1sc(NC(=O)c2cc(-c3ccc(C)s3)nc3ccccc23)c(C#N)c1C	–
O=C1Oc2ccccc2C(=O)C1C(=O)c1ccccc1 (centres undefined)	–
COc1cccc(OCC(O)CN2CCCCCC2)c1 (centres undefined)	–
CN1C(=O)C(C(=O)/C=C/c2ccccc2)C(=O)N(C)C1=O	–
O=S(=O)(O)c1ccc2c(S(=O)(=O)O)cccc2c1	–
Nc1cc(C(=O)N2CCOC(Cc3ccccc3)C2)ccn1 (centres undefined)	–
Nc1c2c(nn1-c1ccccc1)-c1ccccc1CC21CCCC1	–
CC1=CC(=Cc2c(O)n(-c3cccc(Cl)c3Cl)c(=S)[nH]c2=O)C(C)=N1	92.9
O=C1C(Cl)=C(Cl)C(=O)C(CCNc2ncccn2)=C1Cl	97.9
Cc1cc(C(=O)O)ccc1-c1ccc(/C=C2\SC(=O)N(CC(=O)N3CCOCC3)C2=O)o1	–
CCCCCCCCCCOc1ccc(N=C(CC)C(CC)=Nc2ccc(OCCCCCCCCCC)cc2)cc1	–
CCOC(=O)c1c(N=CC2C(=O)NC(=S)N(c3ccc(F)cc3)C2=O)sc2c1CCCC2 (centres undefined)	–
O=C(O)C1C2CCC(O2)C1C(=O)Nc1ccc2c(c1)CCC2 (centres undefined)	–
CCOC(=O)c1ccc(N=c2ssc3c2-c2cc(OC)ccc2NC3(C)C)cc1	–
O=c1/c(=C\c2ccc(F)cc2)sc2n1C(c1ccc(Cl)cc1Cl)C1=C(N=2)c2ccccc2CC1 (centres undefined)	–
COC(=O)c1sc(C)c(C)c(=S)c1C(=O)OC	–
N#CC(C(N)=O)C1=Nc2ccccc2CC1 (centres undefined)	–
CNC(=O)c1ccc(OC)c(-c2cccc(-c3ccn[nH]3)c2)c1	–
O=C1C(=O)N(c2ccccc2)N=C(c2ccccc2)C1C(=O)c1ccccc1 (centres undefined)	–
O=C(O)c1cccc(N=C2C(=O)N(c3ccc(Cl)cc3Cl)C(=O)C2Cl)c1 (centres undefined)	–
SMILES	RBX1-CUL1 inh
O=C1C=CC2(C=C1)OC(=O)c1ccccc1O2	29.5
CC(C)(C)c1ccc(-c2nc3cc(NC(=O)c4ccc(Cl)c(Cl)c4)ccc3o2)cc1	–
CC(C)(Oc1ccc(C2CCCCC2)cc1)C(=O)O	66
O=C1OC2(CCCCC2)OC(=O)C1=Cc1ccc(Nc2ccc(F)cc2)o1	–
O=C1c2ccccc2-c2c1c(O)c(O)c(-c1ccccc1)c2-c1ccccc1	102
COc1cc(/C=C2\SC(=O)N(Cc3ccc(F)cc3)C2=O)c(Br)cc1OCC(=O)O	–
Cc1nn(-c2nc3ccccc3s2)c(O)c1C1=Nc2ccccc2C(=O)C1	–
COc1ccccc1C1C2=C(N=c3s/c(=C/c4cccc(OCC(=O)O)c4)c(=O)n31)c1ccccc1CC2 (centres undefined)	30
Cc1cc(C(=O)Nc2ccc(S(=O)(=O)N3CCCCC3)cc2)no1	–
COc1cc(Br)cc(/C=N/NC(=O)CSc2nnc(-c3ccc(C)cc3)n2C)c1O	–
COc1ccc2cc(-c3[nH]ncc3CN(C)CC3CCCCO3)ccc2c1 (centres undefined)	–
O=C1NN(c2cccc(Cl)c2)C(=O)/C1=C\c1cc(Br)ccc1O	–
Cc1ccccc1-n1c(-c2csc3c2CCCC3)n[nH]c1=S	–
CCC(CC)c1nn2c(N)c(C=C3C=CC(=O)C(OC)=C3)c(=O)nc2s1	–

Screening data deposited in PubChem BioAssay by Pan Lab, Icahn School of Medicine at Mount Sinai.
